The record followed here is PubChem BioAssay AID504332 (National Center for Advancing Translational Sciences (NCATS), 2011).

“And” between values parts separate entries of the source, which are not always exact repeats. Identical values can stand only once. The campaign covered roughly 350,000 compounds. About 31,000 (8.9%) were called active. About 15% were inconclusive and are not listed. The call rests on the fitted dose curve; in most records, active means well fitted inhibition curve with a large enough effect; inconclusive means small, poorly fitted or top-dose-only effect; inactive means no such curve, though single readings can be large or run the other way. The list comes from a sample in which actives are over-represented; it also holds similar structures and randomly drawn compounds. Some compounds were tested as several samples or in several runs, with calls that do not always agree.
On the % scale 0 is the no-effect control and ±100 the full control effect; potency means the concentration at half of the fitted maximal effect.

For this test, the target named is Histone-lysine N-methyltransferase EHMT2 (Homo sapiens) (UniProt Q96KQ7). The test is described as follows: qHTS Assay for Inhibitors of Histone Lysine Methyltransferase G9a. Further: nearly all actives have a fitted effect of over 75% in size. The following applies: G9a H3K9 monomethylation, AlphaScreen, 2 h; series mostly up to 59 µM; activity, negative = inhibition: at the top concentration. Put shortly: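 Signal arises when biotinylated H3K9 peptide, once monomethylated, bridges streptavidin donor and antibody-captured acceptor beads. Enzyme at 20 nM was preincubated 15 min with test compounds; peptide 500 nM and SAM 20 uM then reacted for 2 h.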
Chain of Histone-lysine N-methyltransferase EHMT2 (Homo sapiens) (Q96KQ7 913-1193 limits assumed): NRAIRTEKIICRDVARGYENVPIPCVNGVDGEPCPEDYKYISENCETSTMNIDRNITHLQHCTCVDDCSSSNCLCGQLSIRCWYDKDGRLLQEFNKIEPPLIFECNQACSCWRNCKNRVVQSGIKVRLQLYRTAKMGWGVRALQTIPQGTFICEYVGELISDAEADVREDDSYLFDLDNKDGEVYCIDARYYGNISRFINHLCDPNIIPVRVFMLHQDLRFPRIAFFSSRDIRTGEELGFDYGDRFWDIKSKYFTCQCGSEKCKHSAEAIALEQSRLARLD
For the compound `Cc1ccc(C(C)C)c(OCCSc2nc3ccccc3n2CC(=O)O)c1`, the “activity, negative = inhibition” value is -48% [at 102 µM] (inactive).

For `COc1ccc(F)cc1C(=O)COC(=O)c1n[nH]c(=O)c2ccccc12`, the “activity, negative = inhibition” value was 0.826% (inactive).

`CN(C)c1ccc(C2Nc3ccccc3C(=O)N2NS(=O)(=O)c2ccccc2)cc1` (stereo not drawn): the Potency was 39.8 µM (active).

As for `CCCCN(C)CCCNC(=O)c1cc(-c2cccs2)nc2ccccc12`, the activity, negative = inhibition was -36.5% [at 102 µM] (inactive).

For `CCCc1[nH]nc2c1C(c1ccc(Br)s1)C(C#N)=C(N)O2` (stereo not drawn), the Potency was 50.1 µM (active).

In the case of `CCn1cc(C(=O)N2CCN(c3cc(C)ccc3C)CC2)c(=O)c2cc(S(=O)(=O)N(C)C3CCCCC3)ccc21`, the “activity, negative = inhibition” value was -33.5% (inactive).

As to `O=C(CCNC(=O)c1ccc(Br)cc1)NCCCc1ccccc1`, the “activity, negative = inhibition” value is 6.39% [at 102 µM] (inactive).

For `CCNS(=O)(=O)c1cc(-c2nnc(Nc3cccc(C(F)(F)F)c3)c3ccccc23)ccc1C`, the “activity, negative = inhibition” value is -24.3% (inactive).

With `Cc1ccc(S(=O)(=O)Nc2nc(CN3CCOCC3)nc3sc(C)c(C)c23)cc1`, the “activity, negative = inhibition” value is 19.1% [at 2.33 µM] (inactive).

In the case of `O=C(Nc1nc2c(F)cc(F)cc2s1)C1COc2ccccc2O1` (stereo not drawn), the “activity, negative = inhibition” value is -9.43% [at 102 µM] (inactive).

Turning to `COc1cc(C(=O)NCC(=O)N2CC=C(c3ccccc3)CC2)cc(OC)c1OC`, the “activity, negative = inhibition” value was -27.5% [at 102 µM] (inactive).

Turning to `Cc1ccc(C2=NN(C(=O)CSc3nc(N)cc(N)n3)C(c3ccco3)C2)cc1` (stereo not drawn), the Potency is 50.1 µM (active).

As for `COc1cc(NS(=O)(=O)c2ccc3c(c2)OCC(C(=O)N2CCCC2)O3)cc(OC)c1` (stereo not drawn), the “activity, negative = inhibition” value was 9.66% (inactive).

Consider `COc1ccccc1CNC(=O)CS(=O)(=O)c1cccc2nsnc12`, for which the “activity, negative = inhibition” value was 3.96% (inactive).

Take `Cc1cc(NC(=O)C2CCC(CNS(=O)(=O)c3ccc(Br)s3)CC2)ccc1Br` (stereo not drawn): the “activity, negative = inhibition” value is -2.51% (inactive).

Consider `O=C(CNC(=O)c1ccc2ccccc2c1)Nc1ncccc1O`, for which the “activity, negative = inhibition” value was 20.5% [at 2.33 µM] (inactive).

For `COc1cccc(NC(=O)C2CCN(c3cc(C)nc4c(-c5ccc(Cl)cc5)c(C)nn34)CC2)c1`, the “activity, negative = inhibition” value is -38.5% (inactive).

As to `CSc1ncccc1C(=O)Nc1nc2ccc(F)cc2s1`, the “activity, negative = inhibition” value is 35.3% [at 102 µM] (inactive).

As to `COc1ccc(CCNC(=O)c2cc(=O)c3c(C)cc(C)cc3o2)cc1OC`, the “activity, negative = inhibition” value is -8.8% (inactive).

Turning to `CCn1nnnc1SCC(=O)Nc1ccc(N(C)C)cc1`, the Potency is 28.2 µM (active).

With `Cc1ccc(NC(=O)CCCNC(=O)c2ccc(Cl)cc2)cc1S(=O)(=O)N1CCOCC1`, the “activity, negative = inhibition” value was -11.6% (inactive).

For `CC1CCN(S(=O)(=O)c2ccc3c(ccn3CC(=O)O)c2)CC1`, the “activity, negative = inhibition” value was 1.09% [at 102 µM] (inactive).

Take `COc1ccc(C(=O)CN2C(=O)NC3(CCc4ccccc43)C2=O)c(OC)c1` (stereo not drawn): the “activity, negative = inhibition” value was 2.57% (inactive).

Turning to `Cc1cc(-c2ccc(C)c(S(=O)(=O)N3c4ccccc4CC3C)c2)on1` (stereo not drawn), the “activity, negative = inhibition” value was -1.74% (inactive).

For `COCCn1nnnc1C(c1cc2ccc(OC)cc2[nH]c1=O)N1CCc2ccccc2C1` (stereo not drawn), the Potency was 5.62 µM (active).

For `COc1ccc(NC(=O)Cn2cc(C(=O)c3ccncc3)c(=O)c3cc(C)ccc32)cc1Cl`, the “activity, negative = inhibition” value was 3.8% [at 12.7 µM] (inactive).

`COc1ccc(-c2cc(C(=O)N(C)Cc3ccccc3)c3ccccc3n2)cc1`: the activity, negative = inhibition was 18.4% [at 102 µM] (inactive).

`CC1CCCCN1CC(=O)NCc1ccc2c(c1)OCO2` (stereo not drawn): the “activity, negative = inhibition” value is 8.12% [at 12.7 µM] (inactive).

Turning to `Cc1ccc(Cl)cc1NC(=S)N(CCN(C)C)Cc1cccs1`, the Potency is 39.8 µM (active).

Regarding `Cc1cc([N+](=O)[O-])nn1Cc1ccc(F)cc1`, the activity, negative = inhibition was 8.26% [at 102 µM] (inactive).

Consider `Cc1nc(N2CCOCC2)c2c(C(=O)NCc3cccc(Cl)c3)c(C)oc2n1`, for which the “activity, negative = inhibition” value is -4.17% (inactive).

As for `Cc1ccc(C2NC(C(=O)O)CS2)cc1` (stereo not drawn), the Potency is 31.6 µM (active).

As for `Cc1cccc(CCNC(=O)c2ccc3c(c2)nc2n3CCC(C)C2)c1` (stereo not drawn), the “activity, negative = inhibition” value was 2.69% (inactive).

As to `CS(=O)(=O)c1ccc(-c2nnn(CC(=O)Nc3ccc4c(c3)OCCO4)n2)cc1`, the activity, negative = inhibition is -35.3% [at 102 µM] (inactive).

In the case of `CCC1CN(S(=O)(=O)c2cc(-c3cc(C)no3)ccc2C)c2cc(C)ccc2O1` (stereo not drawn), the “activity, negative = inhibition” value is 6.83% (inactive).

Turning to `C=CCSc1ccc(S(=O)(=O)N2CCN(C)CC2)cn1`, the “activity, negative = inhibition” value is -18.7% (inactive).

Consider `Cc1noc(C)c1COc1ccccc1C(=O)N(C)CC(=O)Nc1cccc(F)c1`, for which the “activity, negative = inhibition” value was -4.12% [at 102 µM] (inactive).

As to `COc1ccc(C2=NS(=O)(=O)N(C)C(C(=O)N(C)Cc3ccccc3)=C2)cc1`, the “activity, negative = inhibition” value is 5.73% [at 12.7 µM] (inactive).

On to `CC1=C(C/C=C(\C)CCCC(C)CCCC(C)CCCC(C)C)C(=O)c2ccccc2C1=O` (stereo not drawn), for which the Potency entry is “inactive and 14.1 µM (active)”.

Take `CC(=O)Nc1ccc(S(=O)(=O)N2CCN(c3ccccc3)CC2)cc1`: the “activity, negative = inhibition” value was 1.17% (inactive).

On to `COC(=O)c1ccc(Cn2c(SCC(=O)N(C)c3ccccc3)nc3ccccc32)cc1`, for which the activity, negative = inhibition is -1.12% [at 12.7 µM] (inactive).

With `O=C(CSc1nnc(-c2cnccn2)n1Cc1ccco1)c1ccc(Cl)c(Cl)c1`, the Potency is 50.1 µM (active).

With `O=C(c1ccc(Oc2ccc(Cl)cc2)c([N+](=O)[O-])c1)N1CCCC1`, the “activity, negative = inhibition” value was -2.93% [at 102 µM] (inactive).

Regarding `CCOc1cc(-c2noc(CCCC(=O)NC3CCCCC3)n2)ccc1OC`, the activity, negative = inhibition is 28.6% [at 102 µM] (inactive).

Take `CCN(CC)c1ccc(NC(=O)CN2C(=O)c3cccnc3Oc3ccc(Cl)cc32)c(C)c1`: the Potency was 2.82 µM (active).

Regarding `COc1ccc(C(CNC(=O)c2ccc(NS(=O)(=O)c3ccc(F)c(C)c3)cc2)N(C)C)cc1` (stereo not drawn), the activity, negative = inhibition was -42.1% [at 102 µM] (inactive).

As to `COc1cccc(OCCCN2CCCCCC2)c1`, the Potency was 11.2 µM (active).

Regarding `CCn1cc(CCC(=O)NCc2ccc(F)cc2)c2ccccc21`, the activity, negative = inhibition was -11% [at 102 µM] (inactive).
